Measurements as given in PubChem BioAssay (NCATS).
Inconclusive results are not listed. Entries that show only a call come without a potency. Activity calls are given as the source filed them. Unless noted, calls follow the shape of the dose curve; as a rule, active = well fitted curve in the direction sought with a large enough effect; inconclusive = small, poorly fitted or top-dose-only effect, or another doubt; inactive = no such curve, though single readings can be large; an effect the other way counts as inactive or inconclusive.

Legend:
[1] = molecular target: Peptidyl-prolyl cis-trans isomerase NIMA-interacting 1 (Homo sapiens) (UniProt Q13526); assay: qHTS Validation Assay to Find Inhibitors of Pin1 (AID 504536; active = well fitted inhibition curve with a large enough effect in the polarisation, with a control signal flat, not every such curve was filed as active; the % refers to the polarisation; also: potency is read from the fitted curve at half-maximal effect)
Peptidyl-prolyl cis-trans isomerase NIMA-interacting 1 (Homo sapiens), sequence (Q13526 whole entry, looked up): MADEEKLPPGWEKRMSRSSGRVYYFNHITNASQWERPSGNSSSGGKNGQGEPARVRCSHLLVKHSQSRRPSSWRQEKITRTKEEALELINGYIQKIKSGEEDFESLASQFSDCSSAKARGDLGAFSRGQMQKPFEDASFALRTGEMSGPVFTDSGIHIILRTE
Method in brief: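 Fluorescence polarization competition: compounds (titration) displace HiFluor-488-labeled Pin1-1b peptide from Pin1 (0.3 uM final) in pH 7.5 HEPES buffer with DTT, 10 min at room temperature; %Activity normalized to no-enzyme wells, curves fitted.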

[2] = molecular target: Phosphoglycerate kinase, glycosomal (Trypanosoma brucei brucei) (UniProt P07378); assay: qHTS Validation Assay to Find Inhibitors of Phosphoglycerate Kinase (AID 504547); also: potency is read from the fitted curve at half-maximal effect
Phosphoglycerate kinase, glycosomal (Trypanosoma brucei brucei), sequence (P07378 whole entry, looked up): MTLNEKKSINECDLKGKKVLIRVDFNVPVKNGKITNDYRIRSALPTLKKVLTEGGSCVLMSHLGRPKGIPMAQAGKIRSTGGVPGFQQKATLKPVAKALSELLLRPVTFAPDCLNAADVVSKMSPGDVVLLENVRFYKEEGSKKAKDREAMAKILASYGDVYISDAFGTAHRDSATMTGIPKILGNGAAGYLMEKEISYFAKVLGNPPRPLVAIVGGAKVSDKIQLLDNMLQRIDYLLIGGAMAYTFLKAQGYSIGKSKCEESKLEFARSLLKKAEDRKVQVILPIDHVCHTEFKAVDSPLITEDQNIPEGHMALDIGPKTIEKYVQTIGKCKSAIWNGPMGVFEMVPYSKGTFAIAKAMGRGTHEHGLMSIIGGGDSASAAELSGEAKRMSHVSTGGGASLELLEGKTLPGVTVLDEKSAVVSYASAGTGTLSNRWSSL
Method in brief: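 In TEA buffer (100mM, pH 7.6) containing 5mM MgCl2 and 0.01% Tween-20, the GAPDH-coupled PGK reaction proceeded for 60 minutes at room temperature before a single luminescence reading using Kinase-Glo Plus.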

[3] = molecular target: phosphoglycerate mutase (Leishmania major) (UniProt Q4Q090); assay: qHTS Validation Assay to Find Inhibitors of Phosphoglycerate Mutase (AID 504548); settings: Potency: inhibition qHTS;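 also: end-point luminescence from Kinase-GloPlus after the PGAM reaction; series mostly up to about 58 µM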
phosphoglycerate mutase (Leishmania major), sequence (Q4Q090 1-553): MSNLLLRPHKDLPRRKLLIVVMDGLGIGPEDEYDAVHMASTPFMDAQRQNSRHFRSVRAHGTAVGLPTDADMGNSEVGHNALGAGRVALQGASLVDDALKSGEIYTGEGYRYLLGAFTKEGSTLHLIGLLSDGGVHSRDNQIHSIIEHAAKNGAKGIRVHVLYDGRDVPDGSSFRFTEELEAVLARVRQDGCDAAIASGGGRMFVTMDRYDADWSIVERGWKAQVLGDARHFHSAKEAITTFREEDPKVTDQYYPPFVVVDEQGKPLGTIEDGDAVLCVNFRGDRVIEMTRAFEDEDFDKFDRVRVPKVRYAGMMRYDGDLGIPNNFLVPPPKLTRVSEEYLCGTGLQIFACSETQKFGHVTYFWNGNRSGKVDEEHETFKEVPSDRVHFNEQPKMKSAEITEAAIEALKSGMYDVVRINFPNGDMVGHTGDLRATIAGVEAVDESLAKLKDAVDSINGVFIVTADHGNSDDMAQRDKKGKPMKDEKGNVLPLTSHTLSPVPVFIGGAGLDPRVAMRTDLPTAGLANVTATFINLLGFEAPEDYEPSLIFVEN
Method in brief: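 L. major PGAM (1.25nM final) was added to substrate buffer and pinned compound, incubated 45 minutes at room temperature, then Kinase-GloPlus added; luminescence read after 10 minutes. Buffer: 100 mM TEA pH 7.6, 5 mM MgCl2, 0.01% Tween-20.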

[4] = molecular target: Ubiquitin carboxyl-terminal hydrolase 1 (Homo sapiens) (UniProt O94782); assay: Inhibitors of USP1/UAF1: Pilot qHTS (AID 504865); also: nearly all actives have a fitted effect of over 35% in size; also: potency is read from the fitted curve at half-maximal effect
Ubiquitin carboxyl-terminal hydrolase 1 (Homo sapiens), sequence (O94782 whole entry, looked up): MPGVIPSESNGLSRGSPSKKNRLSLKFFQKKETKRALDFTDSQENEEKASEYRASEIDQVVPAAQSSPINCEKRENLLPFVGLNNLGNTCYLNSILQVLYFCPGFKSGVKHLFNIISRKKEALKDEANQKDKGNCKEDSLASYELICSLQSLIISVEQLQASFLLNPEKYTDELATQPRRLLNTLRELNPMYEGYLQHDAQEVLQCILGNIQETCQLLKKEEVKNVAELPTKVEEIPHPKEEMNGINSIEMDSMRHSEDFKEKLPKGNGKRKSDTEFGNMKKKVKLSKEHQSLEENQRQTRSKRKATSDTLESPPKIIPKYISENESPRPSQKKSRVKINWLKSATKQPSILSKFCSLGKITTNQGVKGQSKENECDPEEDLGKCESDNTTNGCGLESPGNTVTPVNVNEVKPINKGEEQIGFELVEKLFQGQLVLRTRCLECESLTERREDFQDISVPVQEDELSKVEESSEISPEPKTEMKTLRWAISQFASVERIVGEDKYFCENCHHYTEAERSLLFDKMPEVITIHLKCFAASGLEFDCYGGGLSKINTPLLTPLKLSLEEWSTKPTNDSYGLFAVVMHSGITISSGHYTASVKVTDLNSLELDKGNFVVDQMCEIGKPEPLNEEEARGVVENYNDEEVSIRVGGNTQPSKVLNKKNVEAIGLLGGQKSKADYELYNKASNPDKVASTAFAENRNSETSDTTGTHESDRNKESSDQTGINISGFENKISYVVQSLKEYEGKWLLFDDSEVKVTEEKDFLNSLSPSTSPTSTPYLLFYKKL
Method in brief: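 Kinetic fluorescence assay: 1nM USP1/UAF1, 15 min compound preincubation, then 150nM Ub-Rho; 480/540 nm.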

[5] = qHTS for Inhibitors of ATXN expression: Validation of Cytotoxic Assay (AID 588349); also: potency is read from the fitted curve at half-maximal effect
Method in brief: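 Cytotoxicity counter-screen: ATP-based luminescent viability (CellTiter Glo) after 72 hr exposure of HEK293 cells to a compound titration at 37 degrees C.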

[6] = qHTS for Inhibitors of ATXN expression: Validation (AID 588378); also: series mostly up to about 57 µM; nearly all actives have a fitted effect of over 75% in size
Method in brief: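 Validation of ATXN2 expression inhibitors uses a cell-based luciferase fusion reporter in HEK293 cells, with 24 h compound exposure and paired viability (fluorescence) and reporter (luminescence) end-point reads.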

[7] = molecular target: DNA dC->dU-editing enzyme APOBEC-3G (Homo sapiens) (UniProt Q9HC16); assay: qHTS for inhibitors of Vif-A3G interactions: Validation (AID 588379)
DNA dC->dU-editing enzyme APOBEC-3G (Homo sapiens), sequence (Q9HC16 whole entry, looked up): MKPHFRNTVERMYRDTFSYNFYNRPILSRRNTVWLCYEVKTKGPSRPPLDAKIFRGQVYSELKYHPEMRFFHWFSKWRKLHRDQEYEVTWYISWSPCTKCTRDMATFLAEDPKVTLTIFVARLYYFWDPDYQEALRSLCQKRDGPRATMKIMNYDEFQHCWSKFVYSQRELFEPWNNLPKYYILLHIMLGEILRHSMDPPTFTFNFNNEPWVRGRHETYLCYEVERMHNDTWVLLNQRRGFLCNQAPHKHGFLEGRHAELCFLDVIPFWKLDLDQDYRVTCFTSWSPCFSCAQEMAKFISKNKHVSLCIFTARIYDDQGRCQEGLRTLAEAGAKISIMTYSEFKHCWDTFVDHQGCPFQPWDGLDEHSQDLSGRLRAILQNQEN
Method in brief: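 Yellow fluorescence (Ex 488, Em 500-530) of Vif-coexpressing HeLa A3G-eYFP cells, scanned by Acumen cytometer, reports blocked A3G degradation. Cells plated at 700/well overnight at 37 deg C before compound addition, then a further overnight compound incubation at 37 deg C.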

OC[C@H]1O[C@@H](n2cnc3c(NC4CCCC4)ncnc32)[C@H](O)[C@@H]1O
Potency [1]: inactive | Potency [2]: inactive | Potency [3]: inactive | Potency [4]: inactive | Potency [5]: inactive | Potency [6]: inactive

C[N+]1(C)CCC(OC(=O)C(c2ccccc2)c2ccccc2)CC1
Potency [1]: inactive | Potency [2]: inactive | Potency [3]: inactive | Potency [4]: inactive | Potency [5]: inactive | Potency [6]: inactive | Potency [7]: inactive

COc1cc(SC)ccc1C(=O)N1CCC(Cc2ccccc2)CC1
Potency [1]: inactive | Potency [2]: inactive | Potency [3]: inactive | Potency [5]: inactive

O=C1/C(=C/c2ccsc2)CC/C1=C\c1cccs1
Potency [1]: inactive | Potency [2]: inactive | Potency [4]: inactive | Potency [5]: inactive | Potency [6]: inactive

O=C(O)CC1CC(c2ccccc2)=NO1 (stereo unspecified)
Potency [1]: inactive | Potency [2]: inactive | Potency [4]: inactive | Potency [5]: inactive | Potency [6]: inactive

CC(=O)/C=C1\C(=O)N(C)c2ccccc21
Potency [1]: inactive | Potency [2]: inactive | Potency [4]: inactive

NC(=S)NCCC[C@H](N)C(=O)O
Potency [1]: inactive | Potency [2]: inactive | Potency [4]: inactive | Potency [5]: inactive | Potency [6]: inactive

CCCCCCCCCCCCCCCCCC(=O)NCC(COP(=O)([O-])OCC[N+](C)(C)C)OCC (stereo unspecified)
Potency [2]: inactive | Potency [3]: inactive | Potency [5]: 17.8 µM (active)

N#C/C(=C\c1ccc(O)c(O)c1)C(=O)c1ccc(O)c(O)c1
Potency [1]: 1.69 µM (active) | Potency [2]: 0.757 µM (active) | Potency [4]: inactive | Potency [5]: inactive | Potency [6]: inactive

CN1C2CC(OC(=O)[C@H](CO)c3ccccc3)CC1C1OC12 (stereo partly specified)
Potency [1]: inactive | Potency [2]: inactive | Potency [3]: inactive | Potency [5]: inactive | Potency [6]: inactive

CCCC1(C)C(C#N)(C#N)C1(C#N)C#N
Potency [1]: inactive | Potency [2]: inactive | Potency [4]: 10 µM (active)

Nc1nc(SCc2ccc([N+](=O)[O-])cc2)c2ncn([C@@H]3O[C@H](CO)[C@@H](O)[C@H]3O)c2n1
Potency [1]: inactive | Potency [2]: inactive | Potency [4]: inactive | Potency [5]: inactive | Potency [6]: inactive
